Literature values in PubChem BioAssay AID977610.
Hit rate of the full screen: of about 3,600 compounds, about 3,600 (100%) were called active. No cut-off is given here; in the data, nearly all actives have Ki up to about 18000 µM. The set was probably picked from earlier hits. Some of the results follow. Bridge positions count the residues as written; N and C are the ends. Square brackets hold non-standard residues; d marks the D form. Peptide text beside a SMILES is read from it. Orn(CH(NH2)2) = NC(N)NCCC[C@H](N)C(=O)O

Assay: PubChem AID 977610
Conditions: PDB protein-ligand complexes, literature Ki

C[C@@H](N)C(=O)N[C@H](C)C(=O)O (H-[dA]-[dA]-OH)
Ki (protein: vancomycin resistance D,D-dipeptidase/D,D-pentapeptidase VanXYc D59S mutant, PDB entry 4oak): 59.7 µM (active)

O=c1[nH]c(=O)n([C@@H]2O[C@H](CO[P+](O)(O)O[P+](O)(O)O)[C@@H](O)[C@H]2O)cc1-c1ccc(CO)s1
Ki (protein: Histo-blood group ABO system transferase, PDB entry 3v0p): 0.53 µM (active)

O=c1[nH]c(=O)n([C@@H]2O[C@H](CO[P+](O)(O)O[P+](O)(O)O[C@H]3O[C@H](CO)[C@H](O)[C@H](O)[C@H]3O)[C@@H](O)[C@H]2O)cc1-c1ccccc1
Ki (protein: Histo-blood group ABO system transferase, PDB entry 3v0l): 3 µM (active)

N[C@](CF)(Cc1c[nH]c2ccccc12)C(=O)O
Ki (protein: Pyridoxal-dependent decarboxylase domain protein RUMGNA-01526, PDB entry 4obv): 178000 µM (active)

CN(C)CCOc1cccc(-c2ccc(Cl)cc2)c1CN1CCN(c2ccc(C(=O)NS(=O)(=O)c3ccc(NCC4CCOCC4)c([N+](=O)[O-])c3)c(Oc3ccc4[nH]ccc4c3)c2)CC1
Ki (protein: Apoptosis regulator Bcl-2, PDB entry 4lxe): 0.0001 µM (active)
Ki (protein: Apoptosis regulator Bcl-2, PDB entry 4man): 1e-05 µM (active)

CN1C(=O)[C@@](CCC2CCCCC2)(C[C@H]2CCC[C@@H](Nc3ccc4ccccc4n3)C2)N=C1N
Ki (protein: Beta-secretase 1 BACE 1, PDB entry 4r95): 0.014 µM (active)

COc1ccc(-c2cc(Oc3cc(C)cc(OC)c3)cc(C)n2)cc1
Ki (protein: Macrophage migration inhibitory factor-like protein MIF, PDB entry 4p7s): 0.038 µM (active)

Cc1cc(Oc2cccc(O)c2)cc(-c2ccccc2)n1
Ki (protein: Macrophage migration inhibitory factor-like protein MIF, PDB entry 4p7m): 0.039 µM (active)

COc1cc(O)c2c(c1)/C=C/C[C@H](O)[C@H](O)C(O)CCC[C@H](C)OC2=O (stereo partly drawn)
Ki (protein: Tak1-Tab1 fusion protein, PDB entry 4gs6): 0.071 µM (active)

Cc1ncc(CO[P+](O)(O)O)c(CNc2co[nH]c2=O)c1O
Ki (protein: methionine gamma-lyase MGL, PDB entry 4oma): 68 µM (active)

CCCN1CCC(c2nc3c(C(N)=O)cccc3[nH]2)CC1
Ki (protein: Poly [ADP-ribose] polymerase 1, PARP-1, PDB entry 2rcw): 0.008 µM (active)

O=C(O)Cc1nn(Cc2nc3cc(C(F)(F)F)ccc3s2)c(=O)c2ccccc12
Ki (protein: Lactoylglutathione lyase, PDB entry 4kyh): 1.2 µM (active)

O=C(NS(=O)(=O)c1ccc(NC2CCOCC2)c([N+](=O)[O-])c1)c1ccc(N2CCN(CC3=C(c4ccc(Cl)cc4)CCOC3)CC2)cc1
Ki (protein: Apoptosis regulator Bcl-2, PDB entry 4lxd): 0.059 µM (active)

CC1(C)CCC(c2ccc(Cl)cc2)=C(CN2CCN(c3ccc(C(=O)NS(=O)(=O)c4ccc(N[C@H](CCN5CCOCC5)CSc5ccccc5)c(S(=O)(=O)C(F)(F)F)c4)cc3)CC2)C1
Ki (protein: Apoptosis regulator Bcl-2, PDB entry 4lvt): 4.4e-05 µM (active)

CC(C)C[C@H](NC(=O)[C@@H]1CSSC[C@H]2C[C@H](NC(=O)CN)C(=O)N[C@@H](CC(C)C)C(=O)NCC(=O)N[C@@H](CCCN=C(N)N)C(=O)NCC(=O)N[C@@H](CSS2)C(=O)N[C@@H](CCC(=O)O)C(=O)N[C@@H](CC(N)=O)C(=O)N[C@@H](Cc2cnc[nH]2)C(=O)N[C@@H](CCCN=C(N)N)C(=O)N1)C(N)=O
Ki (protein: Urokinase-type plasminogen activator, PDB entry 4os6): 0.36 µM (active)

NC(=O)C[C@@H]1NC(=O)[C@@H](N)CSSC[C@@H](C(=O)NCC(=O)O)NC(=O)[C@H](CCCN=C(N)N)NC(=O)CNC1=O (H-CNGRCG-OH; disulfide 1-5)
Ki (protein: Aminopeptidase N pAPN, PDB entry 4ou3): 38.7 µM (active)

CC(C)C[C@H](NC(=O)[C@@H]1CSS[C@@H]2CSSC[C@H](NC(=O)CNC(=O)[C@H](CCCN=C(N)N)NC(=O)CNC(=O)[C@H](CC(C)C)NC(=O)[C@@H](NC(=O)CN)C2)C(=O)N[C@@H](CCC(=O)O)C(=O)N[C@@H](CC(N)=O)C(=O)N[C@@H](Cc2cnc[nH]2)C(=O)N[C@@H](CCCN=C(N)N)C(=O)N1)C(N)=O
Ki (protein: Urokinase-type plasminogen activator, PDB entry 4os2): 0.2 µM (active)

CSCC[C@@H]1NC(=O)[C@H](CCCNC(N)N)NC(=O)[C@H](Cc2cnc[nH]2)NC(=O)[C@H](CC(N)=O)NC(=O)[C@H](CCC(=O)O)NC(=O)[C@H](CC(C)C)NC(=O)CNC(=O)[C@H](CCCNC(N)N)NC(=O)[C@H](Cc2c[nH]c3ccccc23)NC(=O)[C@H](CO)NC(=O)[C@@H](N)CSSC[C@@H](C(=O)O)NC1=O (H-CSW[Orn(CH(NH2)2)]GLENH[Orn(CH(NH2)2)]MC-OH; disulfide 1-12)
Ki (protein: Plasminogen activator, urokinase, PDB entry 2nwn): 0.5 µM (active)

CC(C)C[C@H](NC(=O)[C@@H]1CSSC[C@H](N)C(=O)N[C@H]2CSSC[C@H](NC(=O)CNC(=O)[C@H](CCCNC(N)N)NC(=O)CNC(=O)[C@H](CC(C)C)NC2=O)C(=O)N[C@@H](CCC(=O)O)C(=O)N[C@@H](CC(N)=O)C(=O)N[C@@H](Cc2cnc[nH]2)C(=O)N[C@@H](CCCNC(N)N)C(=O)N1)C(N)=O (H-CCLG[Orn(CH(NH2)2)]GCENH[Orn(CH(NH2)2)]CL-NH2; disulfide 1-12, 2-7)
Ki (protein: Urokinase-type plasminogen activator (C122A, N145Q mutation), PDB entry 4gly): 7.7 µM (active)

O=c1cc(-c2ccc(Br)cc2)oc2ccccc12
Ki (protein: Tankyrase-2, PDB entry 4kzu): 0.313 µM (active)

COc1ccc(CC[C@@H](OC(=O)[C@@H]2CCCCN2C(=O)[C@H](c2cc(OC)c(OC)c(OC)c2)[C@@H]2C=CCCC2)c2cccc(OCCN3CCOCC3)c2)cc1OC
Ki (protein: Peptidyl-prolyl cis-trans isomerase FKBP5 FKBP51FK1, PDB entry 4tw7): 0.026 µM (active)

COc1ccc(CC[C@@H](OC(=O)[C@@H]2CCCCN2C(=O)[C@H](c2cc(OC)c(OC)c(OC)c2)[C@@H]2CC=CCC2)c2cccc(OCC(=O)NCc3c(O)ccc4cc5ccc(=O)cc-5oc34)c2)cc1OC
Ki (protein: Peptidyl-prolyl cis-trans isomerase FKBP4 FKBP52FK1FK2, PDB entry 4tw8): 2.61 µM (active)

C=CC[C@H](C(=O)N1CCCC[C@H]1C(=O)O[C@H](CCc1ccc(OC)c(OC)c1)c1cccc(OCC(=O)O)c1)c1cc(OC)c(OC)c(OC)c1
Ki (protein: Peptidyl-prolyl cis-trans isomerase FKBP5 FKBP51FK1, PDB entry 4tw6): 61 µM (active)

OC[C@H]1CNC[C@@H](O)[C@@H]1O
Ki (protein: Beta-glucosidase 1, PDB entry 4iic): 14 µM (active)

OC[C@H]1CNC[C@@H](O)[C@@H]1O[C@@H]1O[C@H](CO)[C@@H](O)[C@H](O)[C@@H]1O
Ki (protein: GH26 beta-mannanase CjMan26C from Cellvibrio japonicus, PDB entry 4cd4): 0.263 µM (active)
Ki (protein: GH113 beta-mannanase AaManA from Alicyclobacillus acidocaldarius, PDB entry 4cd6): 260 µM (active)

O=C(c1ccc(F)c(F)c1Nc1ccc(I)cc1F)N1CC(O)([C@@H]2CCCCN2)C1
Ki (protein: Dual specificity mitogen-activated protein kinase kinase 1, PDB entry 4lmn): 5e-05 µM (active)

ON1CC=CCC1=S
Ki (protein: Carbonic anhydrase 2 (H94D mutation), PDB entry 4jss): 500 µM (active)

CC(C)(C)n1nc(-c2cccc3ccccc23)c2c(N)ncnc21
Ki (protein: Aminoglycoside 3'-phosphotransferase AphA1-IAB, PDB entry 4gkh): 21.5 µM (active)

CC(=O)N[C@@H](CC(=O)O)C(=O)N[C@@H](Cc1ccccc1)[P+](O)(O)C[C@@H](C)C(=O)N[C@@H](C)C(N)=O
Ki (protein: Angiotensin Converting Enzyme N domain glycsoylation mutant (Ndom389), PDB entry 3nxq): 0.007 µM (active)

C[C@H](C[P+](O)(O)[C@H](Cc1ccccc1)NC(=O)[C@H](N)Cc1nn[nH]n1)C(=O)N[C@@H](C)C(N)=O
Ki (protein: ANGIOTENSIN-CONVERTING ENZYME, PDB entry 4bxk): 0.0112 µM (active)

CC(=O)N[C@@H](CC(C)C)C(=O)N[C@H](C(=O)N[C@@H](Cc1ccccc1)C(=O)N[C@]1(C)CCCCCC/C=C/CCC[C@@](C)(C(=O)N[C@@H](CO)C(=O)N[C@@H](C)C(=O)N[C@@H](C)C(=O)O)NC(=O)[C@H](CC2CCC2)NC(=O)[C@H](CCC(N)=O)NC(=O)[C@H](C)NC(=O)[C@H](Cc2c[nH]c3ccccc23)NC(=O)[C@H](Cc2ccc(O)cc2)NC(=O)[C@H](CCC(=O)O)NC1=O)[C@@H](C)O
Ki (protein: Protein Mdm4, PDB entry 4n5t): 0.007 µM (active)
